Compound activity deposited in PubChem BioAssay by several laboratories.
EBV LMP1 NFkB: inhibitors of Epstein-Barr LMP1-induced NF-kappaB reporter; LMP1-induced NF-kappaB luciferase reporter cells, luminescence; inhibition, % at 12.5 µM; actives 0.69% (n = 350,000); AID 504558; in the data active = inhibition above about 41%; inconclusive = no clear call, values can overlap the other calls;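 also: 0% = neutral control wells and 100% = reference inhibitor control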
TWEAK-Fn14 inh: inhibitors of TWEAK-Fn14 interaction signaling | TWEAK-stimulated Fn14 reporter cells, luciferase luminescence, 8 h | inhibition, % at 10 µM | actives 2% (n = 360,000) | AID 1159606; in the data active = inhibition above about 50%
TRPM1 prom inh: MITF TRPM1 promoter inhibition in SK-MEL-5 cells; SK-MEL-5 TRPM1 promoter luciferase, 24 h; inhibition, % at 12.5 µM; actives 0.83% (n = 330,000); AID 488899;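 active = mean inhibition across replicates of 60% or more, whatever share of single replicates reaches that level; inconclusive = some that reach 60%, reason not given; inactive = mean inhibition across replicates below 60%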
TROY NFkB inh: TROY signaling inhibition; Q293 LMP1-TROYcd NF-kB luciferase reporter, 4 h; inhibition, % at 10 µM; actives 0.98% (n = 360,000); AID 1347056;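 active = compounds whose plate-normalised and pattern-corrected inhibition of the luciferase reporter signal at the single screening dose is 50% or more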
MITF act: activators of MITF-driven TRPM1 promoter activity in SK-MEL-5 cells; SK-MEL-5 TRPM1-promoter luciferase, 24 h; % of positive control, neutral wells = 0; activation, % at 12.5 µM; actives 0.75% (n = 300,000); AID 588334;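 active = mean activation of at least 80% with every replicate also reaching 80%; inconclusive = mean reaches 80% but some replicate falls short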;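 also: 0% = neutral control wells and 100% = parthenolide positive control wells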
LGR2 inh: blocks bursicon-induced cAMP signaling via Drosophila LGR2; HEK293 LGR2, CRE-luciferase, bursicon-stimulated, 4 h; inhibition, % at 9.99 µM; actives 0.35% (n = 380,000); AID 720647;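 active = drop in luminescence signal, shown as inhibition above about 50% in the replicate tests, limit read from the data, passing the limit was not always enough; inconclusive = probably only some replicates passing the limit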;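 also: agonist challenge used bursicon conditioned medium at about half maximal strength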
* = called active by the depositor; ? = inconclusive; nt = not tested or not shown; ! = repeats disagree. This is a sample that favours compounds with a hit; in the whole collection about 3% have one here.

SMILES	EBV LMP1 NFkB	TWEAK-Fn14 inh	TRPM1 prom inh	TROY NFkB inh	MITF act	LGR2 inh
Cc1ccnc(NC(=O)c2cccc(NC(=O)c3ccc(Cl)c(Cl)c3)c2)c1	86.0*	-6.6	-5.8	-18.6	3.9	-41.0
COc1ccc2nc(N=NC3=C(O)CC(C)(C)CC3=O)sc2c1	13.5	13.0	63.6*	33.0	-64.1	-22.1
CCOc1ccc(NC(=O)c2ccc3c(=O)n(-c4ccc(OC)cc4OC)c(=S)[nH]c3c2)cc1	11.6	-6.7	4.5	1.1	-2.9	6.2
C[C@@H](C(=O)Nc1ccc2c(c1)OCCO2)n1nnc2ccccc2c1=O	-45.6	-16.5	-98.9	-66.8	101.1*	-65.3
CC(C)C#Cc1cnc2c(c1)C(=O)N([C@H](C)CO)C[C@@H](C)[C@@H](CN(C)C(=O)Nc1ccccc1F)O2	nt	nt	nt	nt	nt	-0.8
COc1ccc2c3c([nH]c2c1)[C@@H](CO)N(C(=O)C1CCOCC1)CC31CCN(C)CC1	nt	nt	nt	nt	nt	4.8
CCN1/C(=C2\SC(=S)N(Cc3ccccc3)C2=O)Sc2ccccc21	-3.2	-0.7	-11.5	10.9	11.8	nt
COc1ccc(/C=C/c2nc3ccccc3n2Cc2ccc(OC)c(OC)c2)cc1	-30.4	-23.1	-106.4	-26.3	107.9*	-105.6
COc1cc(/C=N/NS(=O)(=O)c2ccc(C)cc2)ccc1OCc1cccc(C(=O)O)c1	73.2*	-31.5	77.7*	-29.7	-79.2	80.2*
O=C(Nc1ccc(O)cc1)c1c(O)c2c([nH]c1=O)CCCC2	-52.0	-38.1	-80.7	-46.1	86.4*	-109.7
COc1ncccc1-c1nnn(-c2ccc(C)cc2)n1	-15.2	-6.4	-61.8	-45.7	56.8	-25.6
N#CC1C=Cc2ccccc2N1C(=O)c1ccccc1 (centres undefined)	-1.6	6.5	1.6	-11.7	0.0	4.2
Oc1c(C(c2ccc(Cl)cc2)N2CCCC2)cc(Cl)c2cccnc12 (centres undefined)	-17.6	-4.0	39.2	-0.5	-36.8	18.9
CCCn1cnc2cc(NCc3cccc(OC)c3)ccc21	6.0	73.1*	-62.0	65.8*	65.6	-14.6
Nc1ccc(-c2cnc(-c3ccc(N)cc3)nc2)cc1	-24.7	66.6*	4.0	-4.3	nt	nt
O=C(CN1CCOCC1)NCC[C@H]1CC[C@H](NC(=O)Nc2ccc(F)cc2)[C@@H](CO)O1	nt	nt	nt	nt	nt	18.8
C=CCN(CC=C)C(=S)NC(=O)/C=C/c1ccc(C)cc1	-0.9	62.5*	10.9	6.3	-8.1	6.4
O=C(Nc1cccc(C(=O)O)c1)Nc1ccc2c(c1)OCO2	73.3*	5.5	89.3*	-30.1	-88.4	97.2*
Cc1noc(C(=O)NCc2ccccc2)c1Cl	-2.4	-6.0	-15.5	-10.3	13.5	-9.1
Cc1ccc(Nc2nc(N)c3ccccc3n2)cc1Cl	-39.7	68.0*	2.2	16.2	nt	71.9*
CCN1C(=O)CCN(C2CCCC2)c2nc(Nc3ccc(C(=O)NC4CCN(C)CC4)cc3OC)ncc21	-2.3	8.3	76.1*	-15.4	-74.4	-0.9
C[C@@H]1CN([C@@H](C)CO)S(=O)(=O)c2ccc(C3=CCCC3)cc2O[C@H]1CN(C)C(=O)C1CC1	nt	nt	nt	nt	nt	-5.6
CO[C@@H]1CN(C)C(=O)c2ccc(NS(=O)(=O)c3ccc(C)cc3)cc2OC[C@H](C)N(C(=O)NC(C)C)C[C@@H]1C	nt	nt	nt	nt	nt	-2.8
N#C/C(=N\Nc1ccc([N+](=O)[O-])cc1)C(=N)N1CCOCC1	0.6	-22.0	-41.9	-48.2	52.8	-35.3
CCOC(=O)c1cc([N+](=O)[O-])sc1NC(=O)CC	0.6	99.1*	7.3	1.7	-6.9	-4.4
SMILES	EBV LMP1 NFkB	TWEAK-Fn14 inh	TRPM1 prom inh	TROY NFkB inh	MITF act	LGR2 inh
COc1ccc(-n2c(C)cc(/C=C3/SC(=S)N(C)C3=O)c2C)cc1	-3.5	69.7*	-54.5	51.9*	58.8	nt
NCCCS(=O)(=O)O	53.9*!	-4.8	-1.6	11.5	-1.9	8.0
Cc1nc(N2CCN(c3ccccn3)CC2)c2c(C)c(C(=O)Nc3c(F)cc(F)cc3Br)sc2n1	8.5	64.8*	-6.5	28.2	6.8	10.7
Cc1ccc(-c2cnc3ccccc3n2)cc1C	12.1	72.8*	12.8	12.1	-15.9	19.4
COc1ccc(CCNc2ncnc3sccc23)cc1OC	8.8	50.1*	23.2	37.8	-20.1	9.4
C[C@@H]1CN([C@H](C)CO)C(=O)c2cc(/C=C/c3ccccc3)cnc2O[C@@H]1CN(C)C(=O)c1ccc(F)cc1	nt	nt	nt	nt	nt	8.5
O=C(c1ccc(C(F)(F)F)cc1)N1CCC(=O)N(C(CO)Cc2ccccc2)CC1 (centres undefined)	-7.1	70.3*	9.9	-28.8	-7.9	-3.9
C[C@@H]1CN([C@@H](C)CO)C(=O)c2cc(NC(=O)c3ccccc3)ccc2O[C@@H](C)CCCCO[C@@H]1CN(C)C(=O)c1ccccc1	nt	nt	nt	nt	nt	1.9
CCC1(C)Cc2ccccc2-c2nc(SCC(N)=O)[nH]c(=O)c21 (centres undefined)	-8.9	12.0	-3.8	53.2*	5.3	-5.5
O=C(c1ccccc1F)N1C[C@@H]2[C@H](c3ccccc31)[C@@H](CO)N2C(=O)Nc1ccccc1	nt	nt	nt	nt	nt	-1.1
O=C(COc1ccccc1[N+](=O)[O-])Nc1ccc2c(c1)CCC2	-33.8	-27.6	-110.6	-35.4	110.7*	-69.5
COC(=O)c1c(NC(C)=O)sc2c1CCCCC2	-2.8	8.0	4.1	5.6	-2.3	-18.0
CCCNC(=O)N1CC2(C1)[C@H](c1ccccc1)[C@H](CO)N2C(=O)C1CC1	nt	nt	nt	nt	nt	-14.8
c1ccc(OCCNc2ccn3nc(-c4ccc(OCCN5CCOCC5)cc4)cc3n2)cc1	nt	53.6*	nt	17.1	nt	23.3
O=C(c1cccc(C(F)(F)F)c1)N1CCC(=O)N(C(CO)Cc2ccccc2)CC1 (centres undefined)	-4.3	0.9	-3.5	3.9	4.0	-7.6
COc1ccc(C)cc1Nc1nc(N)c2ccccc2n1	-1.8	-15.9	-15.2	-42.0	nt	-7.0
CSCCC(NC(=O)c1ccco1)C(=O)NC1CCC(C)CC1 (centres undefined)	-25.1	-9.1	-109.9	-18.1	112.0*	-37.3
Cc1ccccc1-c1nc(CN2CCC(C(=O)NCCC3=CCCCC3)CC2)c(C)o1	-7.0	19.0	3.4	8.8	nt	nt
Cc1ccc(C(=O)O)c(C(=O)Nc2nc3ccccc3s2)c1	1.5	4.5	8.9	-7.2	-4.6	-2.8
